A selection: hits, their analogues and other compounds. The true share with any hit is near 7.4%.
NPC1 promoter act: activators of NPC1 promoter; Huh7 NPC1 promoter luciferase reporter, 24 h; Potency, µM (titrated, usually from 9.22 µM), hits mostly activators; 320,000 compounds, 2.4% hits; note: nearly all actives have a fitted effect of over 60% in size
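NPC1 promoter–luciferase Huh7 cells; 24 h compound; luminescence.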
Rab9 promoter act: Rab9 promoter activation; 320,000 compounds, 2.8% hits; Potency, µM (highest dose often 9.22 µM), most hits filed as activators; AID 485297; Huh7 Rab9 promoter-luciferase reporter, luminescence, 24 h; note: nearly all actives have a fitted effect of over 60% in size
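Huh7 reporter line, Rab9 promoter upstream of luciferase. Compound exposure 24 h at 37 °C in reduced-serum medium with 10% FBS. Read-out: luminescence.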
ELG1 genotox: induces genotoxicity in HEK293T cells with luciferase-tagged ELG1; HEK293T ELG1-luciferase reporter, luminescence, 16 h; Potency, µM (doses to about 46 µM), usual class: activators; 330,000 compounds, 1.3% hits; AID 504466; note: nearly all actives have a fitted effect of over 60% in size
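After overnight (16 hr) compound treatment at 37 °C, ELG1-luciferase HEK293T cells were lysed with ONE-Glo; luminescence quantified 30 min later at room temperature.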
FLuc modulator: inhibits or activates purified firefly luciferase, miR-21 counter-screen. 360,000 compounds, 6.9% hits. P08659. Potency, µM (series often up to 57.5 µM), actives largely listed as inhibitors. purified FLuc, Km substrates, luminescence inhibition; note: nearly all actives have a fitted effect of over 55% in size
Target sequence (P08659 whole entry, looked up): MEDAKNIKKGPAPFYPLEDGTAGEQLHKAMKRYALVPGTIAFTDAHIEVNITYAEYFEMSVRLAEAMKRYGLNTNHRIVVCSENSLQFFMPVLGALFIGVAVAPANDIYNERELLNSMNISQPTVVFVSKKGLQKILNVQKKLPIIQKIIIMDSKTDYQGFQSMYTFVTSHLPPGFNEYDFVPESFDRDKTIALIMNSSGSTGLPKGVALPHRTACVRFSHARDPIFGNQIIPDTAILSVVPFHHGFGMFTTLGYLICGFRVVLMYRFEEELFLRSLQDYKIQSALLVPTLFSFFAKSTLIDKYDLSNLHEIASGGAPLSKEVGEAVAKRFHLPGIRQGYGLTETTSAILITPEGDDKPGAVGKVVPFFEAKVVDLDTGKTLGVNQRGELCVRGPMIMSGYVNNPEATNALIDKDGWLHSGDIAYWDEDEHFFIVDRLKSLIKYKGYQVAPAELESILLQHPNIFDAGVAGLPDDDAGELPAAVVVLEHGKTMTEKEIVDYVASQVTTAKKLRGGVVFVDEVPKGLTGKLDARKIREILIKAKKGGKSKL
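Purified P. pyralis luciferase, 10 nM final, with Km-level 10 uM D-luciferin and 10 uM ATP in 50 mM Tris acetate pH 7.5, 10 mM Mg acetate, 0.01% Tween-20, 0.05% BSA; 6-point qHTS titration about 60 µM downward; luminescence read.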
KinaseGlo FLuc: blocks Kinase-Glo luciferase, a counter-screen artifact; Potency, µM (titrated, usually from 38.3 µM), actives largely listed as inhibitors; Kinase-Glo luciferase, ATP luminescence, 8 min; 200,000 compounds, 0.28% hits; note: nearly all actives have a fitted effect of over 60% in size
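Substrate mix (final 50 mM imidazole pH 7.2, 50 mM KCl, 7 mM MgCl2, 10 uM ATP, 0.01% Tween 20, 0.05% BSA) plus pin-tool compound, then Kinase-Glo detection mix; 8 min ambient, luminescence read.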
SMN2 splice enh: enhancers of SMN2 splice variant expression. HEK293 SMN2-luciferase splicing reporter, luminescence, 30-36 h. Potency, µM (highest dose often 46.1 µM), actives largely listed as activators. 210,000 compounds, 2.8% hits. AID 1458; note: nearly all actives have a fitted effect of over 55% in size
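HEK293 cells carry an SMN2 minigene-luciferase reporter in which exon 7 inclusion puts luciferase in frame. Cells were seeded at 2000 cells/well, attached for 10-12 hours, then exposed to compounds for 30-36 hours at 37C before ONE-Glo luminescence.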
Numbers stand for hits; – = inactive; ? = inconclusive; · = no result shown; [ ] = remark or other dose. Calls come from the whole dose curve; as a rule, active = well fitted curve in the direction sought with a large enough effect; inconclusive = small, poorly fitted or top-dose-only effect, or another doubt; inactive = no such curve, though single readings can be large; an effect the other way counts as inactive or inconclusive.

SMILES | NPC1 promoter act | Rab9 promoter act | ELG1 genotox | FLuc modulator | KinaseGlo FLuc | SMN2 splice enh
O=C(/C(C=Nc1ccc(Br)cc1)=C(/O)c1ccco1)C(F)(F)F | ? | 3.2µM | ? | 6µM | – | 14µM
Cc1ccc(NC(=O)c2ccc(NC(=O)C3CCCCC3C(=O)O)cc2)cc1 (configuration not stated) | – | – | – | 17µM | · | ·
Nc1c(-c2ccc3c(c2)OCCO3)oc2ccccc2c1=O | ? | ? | 10.3µM | 9.53µM | · | ·
COc1ccc(Oc2ccc(C(F)(F)F)cc2N)cc1 | – | ? | – | 16.9µM | · | ·
O=C(Nc1cccn(Cc2c(Cl)cccc2Cl)c1=O)C1CC1 | – | – | – | – | – | –
Cc1cccc(NCc2nc3ccccc3n2C)c1 | ? | 3.16µM | 11.6µM | 23.9µM | – | ?
COC(=O)C1=NN(C(=O)c2ccccc2)C(O)(c2ccc([N+](=O)[O-])cc2)C1 (configuration not stated) | – | – | – | 24µM | · | ·
C=C1C2CC[C@]3(CCC4[C@@]5(C)CCC[C@@]4(CN(CCO)C5)[C@@H]3C2)[C@@H]1O (some centres not stated) | · | · | · | · | – | –
CC(Cc1ccccc1)C(=O)NCCc1c[nH]c2ccccc12 (configuration not stated) | · | · | · | · | – | –
COc1cccc(/C=N/NC(=S)Nc2cccnc2)c1 | – | – | – | 15µM | – | –
CCc1ccc(S(=O)(=O)c2c[nH]c3cc(OC)c(OC)cc3c2=O)cc1 | · | · | · | – | · | –
O=C(O)c1ccc2c(c1)C(=O)N([C@H](Cc1c3ccccc3cc3ccccc13)C(=O)O)C2=O | – | – | · | – | · | ·
O=C1NN(c2cccc(Br)c2)C(=O)/C1=C/c1cccs1 | – | – | – | 9.5µM | · | ·
Cc1ccc(Cl)cc1 | · | · | · | · | · | –
CCCn1c2ccccc2c2cnn(CC(=O)NCCc3ccc(C)cc3)c(=O)c21 | · | · | · | – | · | ·
O=C(COc1ccc(F)cc1)OCc1cc(=O)n2nc(C3CC3)sc2n1 | · | · | · | – | · | ·
CCOC(=O)N1CCN(C(=O)Nc2ccc3nc(C)sc3c2)CC1 | – | – | – | –[2.3 µM] | – | ?
S=c1[nH]nc(-c2cc(-c3ccccn3)nc3ccccc23)o1 | – | – | – | – | · | ·
Cc1ccc(C(=O)N/C(=C\c2ccc(Br)cc2)c2nc(=S)[nH][nH]2)cc1 | – | – | – | ? | – | –
C[C@H]1C=C2C=C[C@H](C)[C@H](CC[C@@H]3C[C@@H](O)CC(=O)O3)[C@H]2[C@@H](OC(=O)[C@@H](C)CCO)C1 | · | · | · | · | – | ·
CCOC(=O)c1cc(-c2ccc(/C=C3/C(=O)NC(=O)C(C#N)=C3C)o2)ccc1Cl | – | – | – | ? | – | –
Cn1cccc1/C=N/NC(=O)c1ccncc1 | – | – | – | – | · | ·
O=C(Nc1cc2c(cc1Cl)OCCCO2)c1ccco1 | 3.55µM | 3.55µM | ? | 10.7µM | – | 14.1µM
CCn1c(SCC(=O)c2ccc(O)c(O)c2)nnc1-c1ccccc1 | – | – | 21µM | ? | – | ?
COC(=O)c1ccc(OCC2c3cc(OC)c(OC)cc3CCN2C(=O)Cc2ccccc2)cc1 (configuration not stated) | · | · | · | – | · | ·
SMILES | NPC1 promoter act | Rab9 promoter act | ELG1 genotox | FLuc modulator | KinaseGlo FLuc | SMN2 splice enh
Cc1ccc(/C=C/c2nc3ccccc3[nH]2)o1 | 0.708µM | 0.447µM | ? | 0.849µM | 12.6µM | 3.98µM
COc1ccccc1N1CCN(/N=C/c2ccc(OC)c(OC)c2OC)CC1 | – | – | – | – | – | –
COc1ccc(/C=N/N(c2ccccc2)c2ccccc2)cc1O | – | – | – | ? | · | ·
COc1ccccc1N1CCN(C(=O)C2CCN(S(=O)(=O)Cc3ccccc3)CC2)CC1 | · | · | · | – | · | ·
Cc1nc2ccc(NC(=O)CCS(=O)(=O)c3ccccc3)cc2s1 | – | – | – | ? | – | 16µM
O=c1c2ccccc2oc2nc(-c3ccco3)n(-c3ccccc3)c(=O)c12 | ? | ? | – | – | – | 12.6µM
COc1ccc(/C=N/NC(=O)c2ccc(COc3cccc4cccnc34)cc2)cc1O | – | – | – | 13µM | · | ·
CC(C)(C)c1ccc(-c2noc(-c3ccno3)n2)cc1 | 1.26µM | 1.41µM | ? | 1.9µM | · | ·
CC(C)(C)C(=O)NCC12C=CC(O1)C1C(=O)N(c3ccccc3)C(=O)C12 (configuration not stated) | – | – | – | – | – | –
CCOC(=O)c1sc(NC(=O)c2ccc3nc[nH]c3c2)nc1C | – | – | ? | 5.4µM | · | ·
CCOCC(=O)Nc1nc2ccccc2s1 | 3.2µM | ? | ? | 24µM | – | 14µM
CC1CCc2sc(C(=O)Nc3ccc(C(N)=O)cc3)cc2C1 (configuration not stated) | ? | – | ? | 2.4µM | · | ·
O=C1NCCC/C1=N/Nc1cc(F)ccc1F | ? | ? | ? | 19µM | · | ·

High-throughput results (PubChem BioAssay)
